# Measurements published in the OligoGym collection.
# Molecular target: C15orf54
# Experiment: pooled miR-30 sensor sort-seq; sequence = guide strand
# Conditions: shRNA
# Further: reference of the scale not given here.
row,Sequence,sensor-assay potency score (higher = more potent)
1,TATACTTATTCTCACATCCTTT,-0.462
2,TTCTGTAGGCACTACATTCTGG,-0.0345
3,TTGAAAGGGACATCTGTTGGAT,0.0555
4,TATTTGAACATATAAGATGTTA,-0.68
5,TTCAGTTTGTGACTTTTGCTGG,0.098
6,TTCCTTTACATTTATAACCATT,-1.28
7,TAGTATAATAAAGTTATGCTAC,-0.835
8,TTAAGCAATGAGCTCAATCTAG,-0.475
9,TTCAAGATCAAACTAGGCCATG,-1.17
10,TTATTTGAAAGGGACATCTGTT,-0.498

# Molecular target: C15orf58
# Experiment: as above
# Conditions: shRNA
row,Sequence,sensor-assay potency score (higher = more potent)
1,TGCCTGTACGTCTTCTGCCTGG,-0.932
2,ATTGAAAGCTTCACCGTCCTTT,0.575
3,TTGAAGTTGAACTGTACAGGGT,0.153
4,TTATCAAGGACTCCAAGTCAGG,-1.43
5,TCTTGTTGAAGTTGAACTGTAC,0.172
6,TGAAGTTGAACTGTACAGGGTC,0.667
7,TTTGGGTCTGTAGCTCCCGTAG,-1.43
8,AACATTGAAAGCTTCACCGTCC,0.994
9,TGTCAGGCTGCTGAAGTCCTGG,-0.843
10,ATCTTGTTGAAGTTGAACTGTA,-0.903
11,TCTTCTTGCAGCAGAGTCCCAG,-0.775

# Molecular target: C16orf55
# Experiment: as above
# Conditions: shRNA
row,Sequence,sensor-assay potency score (higher = more potent)
1,TAGATTTTGGAACTGAATAGGT,-0.346
2,TTTTGGAACTGAATAGGTGGAT,-0.336
3,TTCTCTGCTGGTCACTCCCGCT,-1.51
4,TTTGGAACTGAATAGGTGGATC,-0.304
5,TGGACTTTTGCTTTACATCAGG,-1.63
6,TTAGATTTTGGAACTGAATAGG,-0.116
7,TTACATCAGGTTTCTCTTCCAG,0.199
8,TTATAGGCGTCTGCTGTACTGG,-0.778
9,TCTCCTTAGATTTTGGAACTGA,-0.0429
10,TAGGCGTCTGCTGTACTGGGGT,0.489
11,TTCCTGGGAATGCTTCTCCATC,-1.49
12,TTCTCCATCAACTTCTCCTTAG,-0.561

# Molecular target: C17orf103
# Experiment: as above
# Conditions: shRNA
row,Sequence,sensor-assay potency score (higher = more potent)
1,ATCTGGGACCTCGGTGTGCTGC,-1.85
2,TGGGACCTCGGTGTGCTGCAGG,-1.5
3,TTGAGCCGGACAGTGAACTGGC,-0.109
4,TCATAGAGCAGGACGGCCCGGT,-0.156
5,ACGTACTTCTGGATGTACCAGC,-1.62
6,TACTTCTGGATGTACCAGCAGG,-1.01
7,TAGGCATCTGGGACCTCGGTGT,-0.272
